Screening results deposited in PubChem by National Center for Advancing Translational Sciences (NCATS).
HT1080 IDH1KD tx: toxicity to HT-1080 IDH1 knockdown cells (counter line); AID 686971; Potency, µM (doses to about 46.1 µM), usual class: cytotoxic; HT-1080 IDH1 knockdown viability, ATP luminescence, 48 h; 360,000 compounds, 2% hits
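Cytotoxicity counter-line: IDH1KD HT-1080, 48 h, CellTiter-Glo. Curves classed by r2, magnitude and activity.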
TDP1 cell CPT: growth inhibition of DT40 Tdp1-/-;hTDP1 cells with camptothecin (screen for TDP1 inhibitors). AID 686979. 420,000 compounds, 12% hits. chicken DT40 Tdp1-/-;hTDP1 cells + 20 nM CPT, ATP luminescence, 48 h. Potency, µM (titrated, usually from 46.2 µM), hits mostly inhibitors; further: nearly all actives have a fitted effect of over 55% in size
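Cell growth measured by CellTiter-Glo luminescence after a minimum 48 h, 37 C compound exposure with 20 nM CPT in Tdp1-knockout DT40 cells stably expressing hTDP1, seeded 400/well; qHTS titration format.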
ELG1 DNA repair: blocks ELG1-dependent DNA repair in HEK293T cells; HEK293T ELG1-luciferase reporter, luminescence, 16 h; DNA damage induced by 5-fluorouridine; Potency, µM (titrated, usually from 46.1 µM), actives largely listed as inhibitors; 330,000 compounds, 2.3% hits; AID 504467; further: nearly all actives have a fitted effect of over 55% in size
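Reporter activity after DNA damage by 5-fluorouridine is monitored. Compound-treated cells incubate 16 hr at 37 °C, then ONE-Glo is added for 30 min before luminescence reading.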
HT1080NT lethal: kills 2HG-producing HT-1080-NT fibrosarcoma cells; HT-1080-NT fibrosarcoma viability, CellTiter-Glo ATP luminescence, 48 h; Potency, µM (series often up to 46.1 µM), hits mostly cytotoxic; 360,000 compounds, 1.6% hits;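 further: NT is the 2HG producing partner of a matched IDH1 knockdown line; nearly all actives have a fitted effect of over 55% in size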
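Fibrosarcoma NT cells, 750 per well in 5% FBS RPMI, were exposed to compound for 48 hours. Viability: CellTiter-Glo luminescence.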
DT40 TDP1 no CPT: qHTS for Inhibitors of human tyrosyl-DNA phosphodiesterase 1 (TDP1): qHTS in cells in absence of CPT; DT40 Tdp1-/- hTDP1 cells, no CPT, ATP luminescence, 48 h; Potency, µM (titrated, usually from 46.2 µM), actives largely listed as inhibitors; AID 686978, 2013; 420,000 compounds, 15% hits; further: nearly all actives have a fitted effect of over 55% in size
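Growth of hTDP1-complemented DT40 Tdp1-knockout cells is measured by ATP luminescence after at least 48 hr compound exposure at 37 °C, with DMSO substituting for the 20 nM CPT used in the parallel screen.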
IL-1B inflam inh: inflammasome signaling inhibition, IL-1 beta readout; 360,000 compounds, 4.7% hits; activity change, % at 57.5 µM; THP-1 LPS/ATP IL-1B secretion, AlphaLISA, 16 h; hits give low values; in the data active means activity change below about -50%; inconclusive means mostly about -30% to -49%
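Secreted IL-1B measured by AlphaLISA bead assay after 16 h compound exposure of THP-1 cells; compounds (final up to 57.5 uM) added 1 h before LPS (250 ng/mL) and ATP (1.25 mM) stimulation; lower signal means less secretion.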
Of the large screens only hits and unclear results are named; the others gave an inactive call. Most compounds without a hit are left out; they make up all but 19% or so of the library. Unless noted, the call rests on the fitted dose curve; in most records, active means well fitted curve in the direction sought with a large enough effect; inconclusive means small, poorly fitted or top-dose-only effect, or another doubt; inactive means no such curve, though single readings can be large; an effect the other way counts as inactive or inconclusive.

Cc1cccc(C(=O)N2CCCC(N3CCN(c4ccccc4)CC3)C2)n1 (stereo unspecified)	none
Cc1occc1C(=O)NNC(=S)NCc1ccccc1	none
Cc1cccc(-c2nnc(SCc3ccc(C#N)cc3)n2Cc2ccco2)c1	HT1080 IDH1KD tx inconclusive, TDP1 cell CPT inconclusive, DT40 TDP1 no CPT 23µM
O=C(NNCS(=O)(=O)O)c1ccncc1	none (no result: HT1080 IDH1KD tx, ELG1 DNA repair, HT1080NT lethal, IL-1B inflam inh)
Cn1ncc(N=Cc2c(O)ccc3ccccc23)c1C(=O)N1CCOCC1	none (no result: ELG1 DNA repair)
COc1ccc(C(=O)NCc2ccncc2)cc1S(=O)(=O)NCc1ccc(Cl)cc1	none
CC(C)OC(=O)c1cc(C(=O)OC(C)C)cc([N+](=O)[O-])c1	none (no result: HT1080 IDH1KD tx, ELG1 DNA repair, HT1080NT lethal, IL-1B inflam inh)
Cc1cc(C)cc(NC(=O)Nc2ccc(NC(=O)c3ccccc3O)cc2)c1	TDP1 cell CPT inconclusive, HT1080NT lethal inconclusive, DT40 TDP1 no CPT 21µM
CCOC(=O)c1sc2nc(N3CCCC3)c3c(c2c1N)CC(C)(C)OC3	ELG1 DNA repair inconclusive
O=C(NNC(=O)c1cc(-c2ccc(Cl)cc2)nc2ccccc12)c1csc(N2CCOCC2)n1	ELG1 DNA repair inconclusive, DT40 TDP1 no CPT inconclusive
COc1ccc(C(=O)CSc2nnc(CN3CCCCC3)n2-c2ccc(F)cc2)cc1	TDP1 cell CPT 21µM, DT40 TDP1 no CPT 13µM
N#CC1=C(N)NC(SCc2ccccc2)=C(C#N)C12CCCC2	TDP1 cell CPT inconclusive, ELG1 DNA repair inconclusive, DT40 TDP1 no CPT 18µM
COc1ccccc1CNC(=O)CN1C(=O)NC2(CCC(C)CC2)C1=O (stereo unspecified)	none
CCOC(=O)c1ccc(NC(=O)c2ncn3c2C(=O)NC[C@H]3C)cc1	TDP1 cell CPT inconclusive, DT40 TDP1 no CPT inconclusive (no result: ELG1 DNA repair)
CCOC(=O)C1=C(C)NC(C)=C(C(=O)OC)[C@H]1c1cccc([N+](=O)[O-])c1	TDP1 cell CPT 26.6µM, DT40 TDP1 no CPT 23.7µM (no result: HT1080 IDH1KD tx, ELG1 DNA repair, HT1080NT lethal, IL-1B inflam inh)
CCCc1cc(=O)[nH]c(SCC(=O)N(CC)c2c(N)n(Cc3ccccc3)c(=O)[nH]c2=O)n1	none
COc1ccc(CCNC(=O)Cn2cc(S(=O)(=O)Cc3cccc(Cl)c3)c3ccccc32)cc1OC	TDP1 cell CPT inconclusive, DT40 TDP1 no CPT 18µM (no result: HT1080 IDH1KD tx, ELG1 DNA repair, HT1080NT lethal, IL-1B inflam inh)
Cc1ccc(NC(=O)NCc2c(-n3cccc3)sc3c2CCCC3)c(Cl)c1	TDP1 cell CPT inconclusive, DT40 TDP1 no CPT 23µM (no result: HT1080 IDH1KD tx, ELG1 DNA repair, HT1080NT lethal, IL-1B inflam inh)
O=C(CSc1nnc(CNc2ccccc2)o1)N1CCCc2ccccc21	none
O=C(c1ccc(F)c(F)c1)N1CCOc2ccc(CN3CCN(Cc4ccccn4)CC3)cc2C1	none (no result: HT1080 IDH1KD tx, ELG1 DNA repair, HT1080NT lethal, IL-1B inflam inh)
CN(C)S(=O)(=O)N1CCN(c2ccc([N+](=O)[O-])c(N3CCCCC3)c2)CC1	DT40 TDP1 no CPT 10µM
O=C(COC(=O)c1ccccc1C(=O)c1ccc(Cl)c([N+](=O)[O-])c1)NC1CCCCCC1	HT1080 IDH1KD tx 3.2µM, TDP1 cell CPT inconclusive, ELG1 DNA repair inconclusive, HT1080NT lethal 8.9µM, DT40 TDP1 no CPT 23µM, IL-1B inflam inh -107
Clc1ccccc1-c1cc(NCc2cccnc2)ncn1	none (no result: HT1080 IDH1KD tx, ELG1 DNA repair, HT1080NT lethal, IL-1B inflam inh)
O=C(CSc1nc(-c2ccco2)cc(C(F)(F)F)n1)N1CCN(Cc2ccccc2)CC1	TDP1 cell CPT inconclusive, ELG1 DNA repair inconclusive, DT40 TDP1 no CPT inconclusive
Cc1nc(-n2nc(C)c(Cc3ccccc3Cl)c2C)sc1C(=O)N1CCCCC1C (stereo unspecified)	TDP1 cell CPT inconclusive, DT40 TDP1 no CPT 21µM (no result: HT1080 IDH1KD tx, ELG1 DNA repair, HT1080NT lethal, IL-1B inflam inh)
CC(=O)c1ccc(N/N=C(/C(N)=O)C2=NC(C)(C)Cc3ccccc32)cc1	TDP1 cell CPT 12µM, ELG1 DNA repair 21µM, DT40 TDP1 no CPT 9.2µM
Cc1cccc(OC(C)C(=O)N2CCC(c3nc4ccccc4o3)CC2)c1C (stereo unspecified)	TDP1 cell CPT inconclusive, DT40 TDP1 no CPT 23µM (no result: HT1080 IDH1KD tx, ELG1 DNA repair, HT1080NT lethal, IL-1B inflam inh)
CC1(C(=O)NCc2ccccc2Br)CCN1C(=O)CCc1ccc(Cl)cc1Cl (stereo unspecified)	HT1080 IDH1KD tx inconclusive, TDP1 cell CPT inconclusive, HT1080NT lethal inconclusive, IL-1B inflam inh inconclusive (no result: ELG1 DNA repair)
Cc1ccc(F)c(S(=O)(=O)NC(=O)C2(C)CCN2C(=O)Cc2ccc(-c3ccccc3)cc2)c1 (stereo unspecified)	DT40 TDP1 no CPT inconclusive (no result: ELG1 DNA repair)
